Assay type in all cases: functional
In assay [1] the test system is Plasmodium falciparum. Nature of the assay: GSK_TCMDC: Inhibition of Plasmodium falciparum 3D7 in whole red blood cells, using parasite LDH activity as an index of growth. Test compounds present at 2uM.
Assay [2] has as its system Plasmodium falciparum. Nature of the assay: GSK_TCMDC: Inhibition of Plasmodium falciparum Dd2 in whole red blood cells, using parasite LDH activity as an index of growth. Test compounds present at 2uM.
The next assay deals with HepG2. Description: GSK_TCMDC: Percent inhibition of human HepG2 cell line. Test compounds present at 10uM.

The results in this text go back to ChEMBL document CHEMBL1157539, “Thousands of chemical starting points for antimalarial lead identification” (Nature, 2010).

Usually Inhibition stands for the drop in the measured response relative to a control, in per cent. Low readings indicate a weak effect, high ones a strong effect.

In the case of `Nc1nccc2ccc(-c3ccc4nccn4c3)cc12.O=C(O)C(F)(F)F`, the results for the Inhibition in the assay on Plasmodium falciparum [1], with Plasmodium falciparum [2] and in the assay with HepG2 were 100%, 100% and 15%, respectively.

Take `Cc1ccc(-n2c(Sc3ncnc4sccc34)nnc2N2CCCC2)cc1`: the Inhibition stood at 99% with Plasmodium falciparum [1], 100% in the assay with Plasmodium falciparum [2] and 0% in the assay on HepG2.

On to `FC(F)(F)c1ccc2[nH]c(-c3ccc(-c4ccc(CNCCN5CCNCC5)cc4)s3)nc2c1.O=C(O)C(F)(F)F`, for which the Inhibition is reported as 94% in the assay on Plasmodium falciparum [1], 79% with Plasmodium falciparum [2] and 17% with HepG2.

As to `O=C(/C=C/c1ccc(Cl)c(Cl)c1)NCCCCCN1CCC(NC(=O)Nc2ccc3c(c2)OCO3)CC1`, the Inhibition in the assay on Plasmodium falciparum [1] is listed as 100%; in the assay with Plasmodium falciparum [2], 5%; in the assay on HepG2, 12%.

As for `CS(=O)(=O)NCCCNCc1cccc(-c2csc(-c3nc4ccccc4[nH]3)c2)c1.O=C(O)C(F)(F)F`, the Inhibition stood at 95% in the assay on Plasmodium falciparum [1], 9% with Plasmodium falciparum [2] and 23% in the assay on HepG2.

Regarding `c1csc(-c2nc(NCC3CCCO3)ncc2-c2ccsc2)n1` (stereo not given), the values for the Inhibition in the assay with Plasmodium falciparum [1], in the assay with Plasmodium falciparum [2] and in the assay with HepG2 were 89%, 83% and 0%, respectively.

For the molecule `CCC1(CC)NC(N)=NC(=N)N1OCc1ccc(Cl)c(Cl)c1.Cl`, the results for the Inhibition with Plasmodium falciparum [1], with Plasmodium falciparum [2] and in the assay on HepG2 were 94%, 49% and 49%, respectively.

As for `COc1ccc(C(=O)Nc2cc(Cl)c3c(c2)C2CCCN2CC3)cc1C(F)(F)F.Cl` (stereo not given), the Inhibition was determined as 99% in the assay with Plasmodium falciparum [1], 33% in the assay with Plasmodium falciparum [2] and 35% with HepG2.

Consider `Cc1nn(-c2ccccc2)nc1C(=O)NC1CCN(CCNC(=O)c2ccc(Cl)c(Cl)c2)CC1.O=C(O)C(F)(F)F`, for which the Inhibition in the assay with Plasmodium falciparum [1] came to 89%; with Plasmodium falciparum [2], 5%; with HepG2, 15%.

With `Cc1ccc(-n2c(=O)c3c(n4c(SC(C)C)nnc24)-c2ccccc2CC32CCCCC2)cc1`, the Inhibition in the assay with Plasmodium falciparum [1] is 95%; in the assay with Plasmodium falciparum [2], 88%; with HepG2 it was 8%.

`Cc1cc(C)cc(OCC(O)CN(CCN2CCOCC2)C(=O)Nc2ccc(Br)cc2)c1.O=C(O)C(F)(F)F` (stereo not given): the Inhibition in the assay on Plasmodium falciparum [1] was 85%; in the assay on Plasmodium falciparum [2] it was 19%; in the assay on HepG2 it was 7%.

Turning to `Cc1cc(N[C@@H](Cc2ccccc2)C(=O)NCCOc2ccccc2)nc(NCCc2cccs2)n1.O=C(O)C(F)(F)F`, the Inhibition is 95% in the assay on Plasmodium falciparum [1], 32% in the assay on Plasmodium falciparum [2] and 8% in the assay on HepG2.

As for `CC(C)c1ccc(N(CC(=O)N/N=C/c2ccc(C(F)(F)F)cc2)S(=O)(=O)c2ccc(C(F)(F)F)cc2)cc1`, the Inhibition in the assay with Plasmodium falciparum [1] is reported as 91%; in the assay with Plasmodium falciparum [2], 44%; in the assay on HepG2 it was 2%.

As for `CN(C)CCCn1cncc1-c1ccc2ncnc(Nc3ccc(OCc4ccccc4)cc3)c2c1`, the Inhibition in the assay on Plasmodium falciparum [1] was 100%; in the assay on Plasmodium falciparum [2], 100%; in the assay on HepG2 it was 37%.

For the molecule `COc1ccc(C(C(=O)NC2CCN(C[C@H](O)c3ccnc4ccc(OC)cc34)CC2)N2CCN(c3ccc([N+](=O)[O-])cc3)CC2)cc1` (stereo not given in full), the Inhibition with Plasmodium falciparum [1] was 99%; in the assay with Plasmodium falciparum [2], 80%; with HepG2, 17%.

For the molecule `COc1cc(NC(=O)c2c(-c3c(F)cccc3Cl)noc2C)c(OC)cc1Cl`, the results for the Inhibition in the assay on Plasmodium falciparum [1], in the assay on Plasmodium falciparum [2] and in the assay with HepG2 were 89%, 17% and 0%, respectively.

`O=C(NC(=S)NCc1ccncc1)c1ccccc1`: the figures for the Inhibition in the assay on Plasmodium falciparum [1], in the assay on Plasmodium falciparum [2] and with HepG2 were 94%, 0% and 0%, respectively.

For the molecule `CCCNC(=O)C1CCN(C(c2ccccc2)c2ccc(Cl)c(Cl)c2)CC1` (stereo not given), the Inhibition with Plasmodium falciparum [1] was 90%; with Plasmodium falciparum [2] it was 90%; in the assay on HepG2 it was 15%.

Take `O=C(CSc1nc(-c2ccccc2Cl)ns1)Nc1cccc(F)c1`: the Inhibition in the assay on Plasmodium falciparum [1] was 93%; in the assay on Plasmodium falciparum [2] it was 81%; with HepG2, 0%.

With `CCN(CC)/C(=N/C(=N)Nc1ccc(Cl)cc1)NCCCCCCCCN/C(=N\C(=N)Nc1ccc(Cl)cc1)N(CC)CC`, the Inhibition in the assay with Plasmodium falciparum [1] turned out to be 99%; in the assay with Plasmodium falciparum [2], 94%; in the assay on HepG2, 10%.

With `O=C(CCCCCNC(=O)c1ccc(O)c(-c2ccc(Cl)c(Cl)c2)c1)NCc1cccc2ccccc12`, the Inhibition turned out to be 99% in the assay with Plasmodium falciparum [1], 15% with Plasmodium falciparum [2] and 2% in the assay with HepG2.

`COc1ccc(OCCCN2CCN(CC(c3ccc(F)cc3)N3CCN(C(C)C)CC3)CC2)c2ccccc12.O=C(O)C(F)(F)F` (stereo not given): the values for the Inhibition in the assay with Plasmodium falciparum [1], in the assay with Plasmodium falciparum [2] and in the assay on HepG2 were 100%, 32% and 30%, respectively.

For `CCNc1cc(C(=O)N[C@@H](Cc2ccccc2)[C@H](O)CNC23CC4CC(CC(C4)C2)C3)cc(N2CCCCS2(=O)=O)c1.Cl`, the values for the Inhibition with Plasmodium falciparum [1], in the assay with Plasmodium falciparum [2] and in the assay with HepG2 were 98%, 99% and 3%, respectively.

In the case of `Cc1nc(N)nc(N)c1CCCOc1ccc(Br)cc1`, the values for the Inhibition in the assay on Plasmodium falciparum [1], in the assay with Plasmodium falciparum [2] and in the assay with HepG2 were 97%, 5% and 30%, respectively.

For `COc1ccccc1CCN1CCC(CN(C)Cc2ccc(O)c(Cl)c2)CC1`, the Inhibition with Plasmodium falciparum [1] turned out to be 100%; with Plasmodium falciparum [2], 52%; in the assay on HepG2 it was 19%.

Turning to `CS(=O)(=O)O.FC(F)(F)COc1c(CNCCCCCCNCc2ccc3ccccc3c2OCC(F)(F)F)ccc2ccccc12`, the Inhibition in the assay with Plasmodium falciparum [1] turned out to be 100%; with Plasmodium falciparum [2], 79%; in the assay with HepG2, 100%.

On to `Fc1ccc(CN2CCN(c3ncnc4cc(-c5ccccc5)sc34)CC2)cc1`, for which the results for the Inhibition with Plasmodium falciparum [1], with Plasmodium falciparum [2] and in the assay with HepG2 were 82%, 82% and 7%, respectively.

For the molecule `O=C(O)C(F)(F)F.OCC1CCN(Cc2cccc(-c3ccc(-c4nc5cc(C(F)(F)F)ccc5[nH]4)s3)c2)CC1`, the Inhibition in the assay with Plasmodium falciparum [1] was found to be 99%; in the assay with Plasmodium falciparum [2], 90%; in the assay with HepG2, 0%.

In the case of `COc1ccc(CN(C)Cc2ccc(NC(=O)c3cccc4c(=O)c5cccc(C)c5[nH]c34)cc2)cc1OC`, the Inhibition in the assay on Plasmodium falciparum [1] is given as 92%; in the assay with Plasmodium falciparum [2], 22%; in the assay on HepG2, 7%.

For the molecule `CCCCN1CCCN(Cc2cccc(NC(=O)c3ccc(-c4ccccc4)cc3)c2)CC1.O=C(O)C(F)(F)F`, the Inhibition is 92% in the assay with Plasmodium falciparum [1], 8% in the assay with Plasmodium falciparum [2] and 19% in the assay with HepG2.
